MITF TRPM1 HTS – increases MITF-driven TRPM1 promoter luciferase signal | SK-MEL-5 TRPM1-promoter luciferase, 24 h; % of positive control, neutral wells = 0 | activation, % at 12.5 µM | 300,000 compounds, 0.75% hits;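 active means mean activation of at least 80% with every replicate also reaching 80%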;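 further: 0% = neutral control wells and 100% = parthenolide positive control wells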
esBAF inh – inhibitors of esBAF chromatin remodeling in mouse ES cells; AID 602393; Bmi1-luciferase knock-in reporter, 24 h; 100% = twice the neutral-well signal; reporter increase, % at 12.5 µM; 350,000 compounds, 2% hits; in the data active means activation above about 40%;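 further: 0% = median of the plate's neutral control wells and 100% = double that signal; a rise in the Bmi1 reporter signal indicates esBAF inhibition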
Wnt act – activates Wnt/beta-catenin signaling in a reporter cell assay; AID 743398; activator, plate reader; 300,000 compounds, 1.2% hits; activation, % at 9.35 µM; in the data active means activation above about 30%, passing the limit was not always enough;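 further: 0% = neutral control wells and 100% = positive control wells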
HSF-1 act – increases HSF-1 driven luciferase reporter signal. NIH3T3-HGL HSF-1 luciferase reporter, MG132, 8 h; 100% = twice DMSO control signal. activation, % at 9 µM. 300,000 compounds, 1.7% hits;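 active means mean replicate activation of at least 50% with a set share of replicates each reaching 50%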;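 further: 0% = median of the neutral control wells and 100% = twice that signal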
HSF1 inh – HSF1 inhibition; AID 2098; NIH3T3-HGL HSE-luciferase, MG132-induced, luminescence 8 h; active compounds read low; activity change, negative = inhibition, % at 7.5 µM (by protocol); 300,000 compounds, 0.77% hits;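 active means more than half of replicate wells show activity change below -50%, luminescence cut by over half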;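 further: luciferase reports HSF-1 transcriptional activity via heat shock element; 0% = median of DMSO wells and -100% = zero luminescence signal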
SMARCA2 act – activators of SMARCA2 function; MG213 cells, MMTV-luciferase reporter, dexamethasone, overnight; 370,000 compounds, 1% hits; AID 652017; activation, % at 9.1 µM; in the data active means activation above about 7.8%;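 further: 0% = vehicle wells and 100% = reference activator wells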
Active calls of the source: *; ? = inconclusive; nt = not tested or not shown. In the library only some 4.3% were active in any assay of this set; here they are far more common.

SMILES	MITF TRPM1 HTS	esBAF inh	Wnt act	HSF-1 act	HSF1 inh	SMARCA2 act
N/C(=N\OC(=O)Cc1cccs1)c1ccccc1	nt	72*	nt	22	8	2
O=C(c1cc2ccccc2oc1=O)N(Cc1ccco1)C1CCS(=O)(=O)C1 (stereo not given)	75	82*	nt	29	29	5
CS(=O)(=O)N1CC2CCCN2c2ccc(C(F)(F)F)cc21 (stereo not given)	8	8	-2	6	0	-3
O=C(Nc1ccccc1)Nc1ccc2snnc2c1	nt	32	5	34	22	2
CC(C)CC#Cc1cnc2c(c1)C(=O)N([C@@H](C)CO)C[C@@H](C)[C@@H](CN(C)C(=O)Cc1cccnc1)O2	nt	-3	nt	nt	nt	nt
Cc1ccc(OCc2ccc(C(=O)O)o2)cc1C	19	?	30	45	10	7
COc1ccc(-n2c(C)cc(C(=O)NC3CCCCC3)c2C)cc1	43	54*	18	-14	2	4
CCC(=O)Nc1cccc(NC(=S)NC(=O)c2ccc(C)cc2)c1	47	96*	-8	35	14	-1
CCN1CCN(c2ccc(NC(=O)c3ccccc3F)cc2Cl)CC1	54	31	7	9	15	5
COc1ccc(CNC(=O)OCCN2CCN(S(=O)(=O)c3ccc(C)cc3)CCC2=O)cc1	-2	-4	-3	-75	-68*	1
Cc1cc2cc(CN(Cc3ccco3)C(=S)NCC3CCCO3)c(=O)[nH]c2cc1C (stereo not given)	-7	nt	-1	70*	46	0
Nc1ccc(-n2nc3ccccc3n2)cc1	nt	nt	-1	-5	-4	-6
O=C(NCC[C@@H]1CC[C@@H](NC(=O)c2cccnc2)[C@H](CO)O1)Nc1ccc(F)cc1	nt	8	nt	nt	nt	nt
CC(C)NC(=O)N(C)C[C@@H]1Oc2ccc(NC(=O)Nc3ccc4c(c3)OCO4)cc2C(=O)N([C@@H](C)CO)C[C@H]1C	nt	-1	nt	nt	nt	nt
O=C(/C=C/c1ccccc1)c1ccc2ccccc2c1	52	68*	0	nt	nt	3
CN(C)CCCNC(=O)C[C@@H]1CC[C@@H]2[C@@H](COc3ccc(NC(=O)c4ccc5c(c4)OCO5)cc3C(=O)N2C)O1	nt	13	nt	nt	nt	nt
CCCC#Cc1cnc2c(c1)C(=O)N([C@@H](C)CO)C[C@H](C)[C@@H](CN(C)C(=O)C1CCOCC1)O2	nt	2	nt	nt	nt	nt
Nc1ccc(SCc2cccnc2)cc1	-3	8	2	6	1	-1
CCOc1ncccc1C(=O)OCC(=O)Nc1cccc(C(C)=O)c1	-16	2	nt	-10	-5	-2
COc1cccc(NC(=O)c2c(C)nn(-c3ccccc3)c2Cl)c1	nt	50*	15	29	16	-1
C/C=C1\COC(C(=O)NCc2ccncc2)(C(F)(F)F)C=C1C=C1CCCCC1 (stereo not given)	1	-1	3	63*	31	0
CO[C@@H]1CN(C)C(=O)c2cc(NC(=O)C3CC3)ccc2OC[C@H](C)N(CC2CCOCC2)C[C@H]1C	nt	-1	nt	nt	nt	nt
O=C(N/N=C/C(Br)=C\c1ccccc1)c1ccc2nc[nH]c2c1	24	nt	nt	125*	95	2
COc1ccc(-c2nc3n(n2)C(c2ccccc2)C2=C(CCCC2=O)N3)cc1OC (stereo not given)	nt	-1	-3	-68	-57*	-1
O=C1c2cc([N+](=O)[O-])cc3cc([N+](=O)[O-])cc(c23)C(=O)N1c1ccccn1	-82	nt	3	124*	92	0
SMILES	MITF TRPM1 HTS	esBAF inh	Wnt act	HSF-1 act	HSF1 inh	SMARCA2 act
Cc1ccc(-n2cc(C(=O)c3ccc4ccccc4c3O)cn2)cc1	-2	nt	4	18	2	-4
Cc1ccc(NC(=O)CC2CCCC2)c(Br)c1	57	50*	10	46	22	0
CCN1[C@@H]2c3ccc(-c4cccc(F)c4)c(=O)n3C[C@@H]2[C@@H](CO)[C@@H]1C(=O)N1CCCCC1	nt	0	nt	nt	nt	nt
Cc1ccccc1C(=O)NC(=S)Nc1ccccc1C(F)(F)F	-3	6	nt	-12	2	-1
O=c1c2ccccc2nnn1CSc1nnc2ccccn12	nt	47*	53*	12	9	4
CCCC(=O)Nc1ccc2c(c1)C(=O)N(C)C[C@@H](OC)[C@@H](C)CN(CC1CCOCC1)[C@H](C)CO2	nt	1	nt	nt	nt	nt

Source: PubChem (several laboratories)
